In test [1] the target is Platelet-activating factor acetylhydrolase (Homo sapiens) (UniProt Q13093). Description: inhibition of plasma PAF acetylhydrolase – biochemical, fluorescence polarization, human, confirmation (AID 463230;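 active means mean inhibition of the triplicate above the hit cutoff set for the earlier primary screen, cut at about 25% in these data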;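 further: 0% = enzyme with DMSO and 100% = wells lacking pPAFAH enzyme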). The conditions noted are these: recombinant pPAFAH, FP-Rh probe fluorescence polarization; at 3.39 µM; stronger effect = higher value.
Chain of Platelet-activating factor acetylhydrolase (Homo sapiens) (Q13093 whole entry, looked up): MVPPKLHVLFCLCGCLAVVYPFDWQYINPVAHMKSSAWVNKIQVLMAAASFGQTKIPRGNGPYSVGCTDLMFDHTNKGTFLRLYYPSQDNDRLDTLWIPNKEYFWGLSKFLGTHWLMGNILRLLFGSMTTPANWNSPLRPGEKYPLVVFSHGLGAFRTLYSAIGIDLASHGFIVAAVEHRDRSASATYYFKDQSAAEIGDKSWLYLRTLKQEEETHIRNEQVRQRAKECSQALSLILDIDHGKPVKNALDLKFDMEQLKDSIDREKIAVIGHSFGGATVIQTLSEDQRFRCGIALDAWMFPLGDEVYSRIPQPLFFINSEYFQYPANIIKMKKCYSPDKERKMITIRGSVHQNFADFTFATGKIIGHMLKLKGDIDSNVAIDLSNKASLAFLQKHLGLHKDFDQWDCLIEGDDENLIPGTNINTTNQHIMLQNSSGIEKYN
For test [2], the target named is Insulin-degrading enzyme (Homo sapiens) (UniProt P14735). Description: cellular IDE Abeta-cleavage inhibition – fluorescence polarization, HEK cells, FAbetaB substrate, confirmation (AID 435028;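 active means mean inhibition across triplicate wells above the cutoff set by the earlier primary insulin-degrading enzyme screen, cut at about 16% in these data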;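 further: 0% = DMSO wells and 100% = 60 µM reference IDE inhibitor Ii1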). Particulars: at 5.59 µM, stronger effect = higher value.
Chain of Insulin-degrading enzyme (Homo sapiens) (P14735 whole entry, looked up): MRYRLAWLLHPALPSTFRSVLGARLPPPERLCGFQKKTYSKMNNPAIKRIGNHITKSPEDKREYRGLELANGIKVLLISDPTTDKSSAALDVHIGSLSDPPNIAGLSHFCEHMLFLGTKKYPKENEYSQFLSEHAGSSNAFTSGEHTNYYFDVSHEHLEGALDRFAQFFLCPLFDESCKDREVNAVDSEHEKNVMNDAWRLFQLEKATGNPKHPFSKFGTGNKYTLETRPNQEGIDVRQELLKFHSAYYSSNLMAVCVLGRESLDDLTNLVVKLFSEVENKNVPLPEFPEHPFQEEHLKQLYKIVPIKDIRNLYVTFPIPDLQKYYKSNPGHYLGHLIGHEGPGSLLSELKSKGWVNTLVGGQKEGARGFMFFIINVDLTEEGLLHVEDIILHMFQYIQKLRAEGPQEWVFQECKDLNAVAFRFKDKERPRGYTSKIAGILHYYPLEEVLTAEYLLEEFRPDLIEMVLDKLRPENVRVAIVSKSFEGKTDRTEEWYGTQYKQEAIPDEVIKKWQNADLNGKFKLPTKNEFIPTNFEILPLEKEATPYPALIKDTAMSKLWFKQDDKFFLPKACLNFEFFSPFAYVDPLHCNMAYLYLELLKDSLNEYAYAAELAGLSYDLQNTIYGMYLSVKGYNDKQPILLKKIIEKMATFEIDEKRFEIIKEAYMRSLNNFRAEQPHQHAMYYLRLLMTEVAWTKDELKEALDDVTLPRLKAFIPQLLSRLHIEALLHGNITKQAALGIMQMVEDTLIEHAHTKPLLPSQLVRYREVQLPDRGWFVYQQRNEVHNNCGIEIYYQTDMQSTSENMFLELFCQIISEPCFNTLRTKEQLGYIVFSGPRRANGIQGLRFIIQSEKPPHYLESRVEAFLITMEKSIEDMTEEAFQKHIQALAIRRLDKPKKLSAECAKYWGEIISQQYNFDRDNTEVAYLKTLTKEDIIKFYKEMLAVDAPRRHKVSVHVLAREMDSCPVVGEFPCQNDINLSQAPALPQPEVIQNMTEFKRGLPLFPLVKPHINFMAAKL
Test [3] can be described thus: HEK cell viability loss – luminescence, cytotoxicity control for IDE inhibitor project (AID 449730; in the data active means inhibition above about 22%;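 further: 0% = vehicle wells and 100% = reference cytotoxic drug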). The conditions noted are these: HEK293 cytotoxicity, ATP luminescence; at 5.59 µM; stronger effect = higher value.
The target of test [4] is Oxysterols receptor LXR-beta (Homo sapiens) (UniProt P55055). Description: nonspecific reporter activation via LXR – cell-based, luminescence, HEK293, H. contortus campaign, counter-screen for hcDAF-12 agonist project, confirmation (AID 743027;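 active means mean percent activation of the reporter above a cutoff set as the average over tested compounds plus their standard deviation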). Particulars: HEK293 Gal4-LXR tk-luc reporter, 24 h, at 6.8 µM, stronger effect = higher value, normalized: DMSO 0%, positive control 100%.
Chain of Oxysterols receptor LXR-beta (Homo sapiens) (P55055 whole entry, looked up, the tested form may be a part): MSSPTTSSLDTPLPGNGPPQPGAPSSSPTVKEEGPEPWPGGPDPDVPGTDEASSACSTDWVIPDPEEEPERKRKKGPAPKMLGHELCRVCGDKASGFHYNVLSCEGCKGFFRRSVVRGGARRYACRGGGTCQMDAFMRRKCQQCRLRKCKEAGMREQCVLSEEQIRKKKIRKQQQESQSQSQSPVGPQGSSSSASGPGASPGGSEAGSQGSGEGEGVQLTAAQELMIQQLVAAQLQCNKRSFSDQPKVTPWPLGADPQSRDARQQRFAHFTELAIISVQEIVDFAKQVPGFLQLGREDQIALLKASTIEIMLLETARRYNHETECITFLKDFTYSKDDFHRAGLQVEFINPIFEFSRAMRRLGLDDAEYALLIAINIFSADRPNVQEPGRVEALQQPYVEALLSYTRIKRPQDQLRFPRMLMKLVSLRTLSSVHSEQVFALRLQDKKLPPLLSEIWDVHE
The test system of test [5] is Nuclear hormone receptor DAF-12 (Haemonchus contortus). Description: hcDAF-12 luciferase reporter activation, retest – cell-based, luminescence, HEK293, lit1-tk-luc, triplicate, confirmation (AID 743032;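 active means mean activation across triplicate tests above the threshold derived from the earlier primary screen, cut at about 5.5% in these data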;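 further: 0% = DMSO only wells and 100% = 3 µM Δ7-dafachronic acid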). The conditions noted are these: HEK293 hcDAF-12 lit1-tk-luc reporter, at 6.8 µM, stronger effect = higher value, % of Δ7-dafachronic acid response.
The target of test [6] is Platelet-activating factor acetylhydrolase IB subunit alpha1 (Homo sapiens) (UniProt Q15102). Description: inhibition of PAF acetylhydrolase 1B subunit 3 – biochemical, fluorescence polarization, human, confirmation (AID 493032;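 active means average inhibition over triplicate runs above the hit cutoff set in the earlier primary screen, cut at about 25% in these data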;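 further: 0% = enzyme with DMSO and 100% = wells lacking PAFAH1B3 protein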). The conditions noted are these: recombinant PAFAH1B3, FP-Rh activity-based probe, at 3.39 µM, stronger effect = higher value.
Chain of Platelet-activating factor acetylhydrolase IB subunit alpha1 (Homo sapiens) (Q15102 whole entry, looked up): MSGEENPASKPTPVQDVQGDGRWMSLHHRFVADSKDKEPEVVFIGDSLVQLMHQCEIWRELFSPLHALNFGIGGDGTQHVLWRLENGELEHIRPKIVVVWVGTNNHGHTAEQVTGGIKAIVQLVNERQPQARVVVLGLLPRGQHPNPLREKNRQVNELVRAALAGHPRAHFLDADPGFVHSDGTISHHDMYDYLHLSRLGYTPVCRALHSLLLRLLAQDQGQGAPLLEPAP
The target of test [7] is Toll-like receptor 9 (Homo sapiens) (UniProt Q9NR96). Description: disruptors of TLR9 binding to MyD88 – cell-based, CHO, BLA complementation, fluorescence, triplicate, confirmation (AID 540250;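 active means mean inhibition across three repeats above about 21% taken from the earlier screen, limit read from the data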;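 further: blue over green emission ratio reports constitutive TLR9 MyD88 association via BLA complementation; 0% = DMSO vehicle wells and 100% = clavulanate BLA inhibitor wells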). The conditions noted are these: CCF4 FRET ratio, at 4.98 µM, stronger effect = higher value.
Chain of Toll-like receptor 9 (Homo sapiens) (Q9NR96 whole entry, looked up): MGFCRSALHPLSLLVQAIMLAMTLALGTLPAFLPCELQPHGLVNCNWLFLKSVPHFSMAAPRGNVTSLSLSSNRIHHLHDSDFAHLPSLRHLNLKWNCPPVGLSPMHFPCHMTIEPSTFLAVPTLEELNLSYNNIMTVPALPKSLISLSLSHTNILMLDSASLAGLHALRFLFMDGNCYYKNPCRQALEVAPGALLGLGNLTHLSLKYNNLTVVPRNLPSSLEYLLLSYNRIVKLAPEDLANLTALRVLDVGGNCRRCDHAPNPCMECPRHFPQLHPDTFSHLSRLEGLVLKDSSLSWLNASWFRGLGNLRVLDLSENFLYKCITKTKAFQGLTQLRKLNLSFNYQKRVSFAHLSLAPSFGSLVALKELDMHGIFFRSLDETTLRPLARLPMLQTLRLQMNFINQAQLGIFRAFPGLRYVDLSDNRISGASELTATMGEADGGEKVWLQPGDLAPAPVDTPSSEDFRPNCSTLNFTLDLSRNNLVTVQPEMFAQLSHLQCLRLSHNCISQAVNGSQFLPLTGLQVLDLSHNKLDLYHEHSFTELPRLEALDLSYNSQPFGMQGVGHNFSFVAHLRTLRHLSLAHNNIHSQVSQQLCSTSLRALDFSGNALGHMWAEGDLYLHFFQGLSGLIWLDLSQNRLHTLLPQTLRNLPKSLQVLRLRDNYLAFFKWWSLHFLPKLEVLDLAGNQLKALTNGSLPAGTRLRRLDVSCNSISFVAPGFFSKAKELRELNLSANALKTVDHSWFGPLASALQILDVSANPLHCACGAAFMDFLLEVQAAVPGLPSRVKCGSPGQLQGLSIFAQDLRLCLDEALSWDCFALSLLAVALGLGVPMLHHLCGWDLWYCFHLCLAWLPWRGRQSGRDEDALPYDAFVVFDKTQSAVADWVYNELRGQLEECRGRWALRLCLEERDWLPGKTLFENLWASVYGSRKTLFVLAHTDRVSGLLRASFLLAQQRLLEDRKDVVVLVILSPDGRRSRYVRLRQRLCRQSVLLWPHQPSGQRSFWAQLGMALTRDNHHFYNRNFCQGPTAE
Test [8] in a line: BLA reporter readout interference – cell-based, fluorescence, artefact control for TLR9-MyD88 binding inhibitor project (AID 540251;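 active means mean inhibition above a 50% cutoff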;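 further: counterscreen of TLR9-MyD88 hits on CMV-driven BLA in CHO-K1 cells; 0% = DMSO alone and 100% = clavulanate blocking BLA; higher means less blue over green ratio so more BLA blockade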). The conditions noted are these: CHO-BLA cells, CCF4 FRET ratio, at 4.98 µM, stronger effect = higher value.
Test [9] can be described thus: CHO cell viability loss – luminescence, single concentration, cytotoxicity control for TLR9-MyD88 binding inhibitor project (AID 588336; in the data active means inhibition above about 11%). The conditions noted are these: TLR9-MyD88 CHO cells cytotoxicity, at 4.98 µM, stronger effect = higher value.
Test [10] addresses Receptor-interacting serine/threonine-protein kinase 2 (Homo sapiens) (UniProt O43353). Description: inhibitors of RIPK2 association with NOD2 – fluorescence, CHO cells, BLA complementation, triplicate, confirmation (AID 624370;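 active means mean inhibition across replicates above a set limit taken from the earlier primary screen, cut at about 21% in these data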;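 further: 0% = DMSO-only wells and the high end = clavulanate BLA-blocked wells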). Particulars: CCF4 FRET, at 4.98 µM, stronger effect = higher value.
A short description of test [11]: BLA reporter readout interference – cell-based, CHO-K1 CMV-bla, CCF4 FRET, fluorescence, artefact control for NOD2-RIPK2 interaction inhibitor project, confirmation (AID 624371;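 active means mean inhibition above the low-control mean inhibition plus three low-control SD, cut at about 11% in these data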;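 further: 0% = DMSO only wells and 100% = clavulanate high control wells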). Particulars: CCF4 FRET ratio, counterscreen, at 4.98 µM, stronger effect = higher value.
For test [12], the target named is Serine protease HTRA1 (Homo sapiens) (UniProt Q92743). Description: confirming inhibition of human HTRA1 – biochemical, fluorescence polarization, confirmation (AID 540248;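 active means mean inhibition over three repeats above a set limit taken from the earlier primary screen, cut at about 37% in these data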;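 further: 0% = HTRA1 with DMSO and 100% = wells lacking HTRA1; inhibitors block probe binding so polarization drops and inhibition rises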). Particulars: recombinant HTRA1, FP-rhodamine activity-based probe, at 5.96 µM, stronger effect = higher value.
The target in test [13] is (Lyso)-N-acylphosphatidylethanolamine lipase (Mus musculus) (UniProt Q8VD66). Description: mouse ABHD4 hydrolase blockers, triplicate – biochemical, fluorescence polarization, confirmation (AID 720658;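 active means mean inhibition across replicates above the hit cutoff set in the primary screen, cut at about 30% in these data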;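 further: 0% = wild-type ABHD4 with DMSO and 100% = catalytically dead S159A mutant with DMSO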). The conditions noted are these: purified mABHD4, FP-Rh probe fluorescence polarization; at 8.92 µM; stronger effect = higher value.
Chain of (Lyso)-N-acylphosphatidylethanolamine lipase (Mus musculus) (Q8VD66 whole entry, looked up): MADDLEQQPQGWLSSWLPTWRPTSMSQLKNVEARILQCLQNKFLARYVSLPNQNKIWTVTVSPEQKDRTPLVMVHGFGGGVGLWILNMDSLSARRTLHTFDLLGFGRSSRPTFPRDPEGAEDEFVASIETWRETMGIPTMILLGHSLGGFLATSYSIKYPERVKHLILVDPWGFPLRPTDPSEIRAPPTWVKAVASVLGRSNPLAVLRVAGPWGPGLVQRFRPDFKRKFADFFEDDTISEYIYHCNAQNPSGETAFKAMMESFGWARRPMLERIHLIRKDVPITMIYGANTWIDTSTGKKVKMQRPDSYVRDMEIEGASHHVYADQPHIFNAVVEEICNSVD
Test [14] deals with Protein-arginine deiminase type-4 (Homo sapiens) (UniProt Q9UM07). Description: protein arginine deiminase 4 blockade, retest – biochemical, fluorescence polarization, confirmation (AID 488796).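 Further: inhibitors block active-site labeling by the probe so polarization falls; 0% = PAD4 with probe and DMSO and 100% = probe without PAD4 enzyme.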 Particulars: recombinant PAD4, RCA probe fluorescence polarization; at 6.36 µM; stronger effect = higher value.
Chain of Protein-arginine deiminase type-4 (Homo sapiens) (Q9UM07 whole entry, looked up): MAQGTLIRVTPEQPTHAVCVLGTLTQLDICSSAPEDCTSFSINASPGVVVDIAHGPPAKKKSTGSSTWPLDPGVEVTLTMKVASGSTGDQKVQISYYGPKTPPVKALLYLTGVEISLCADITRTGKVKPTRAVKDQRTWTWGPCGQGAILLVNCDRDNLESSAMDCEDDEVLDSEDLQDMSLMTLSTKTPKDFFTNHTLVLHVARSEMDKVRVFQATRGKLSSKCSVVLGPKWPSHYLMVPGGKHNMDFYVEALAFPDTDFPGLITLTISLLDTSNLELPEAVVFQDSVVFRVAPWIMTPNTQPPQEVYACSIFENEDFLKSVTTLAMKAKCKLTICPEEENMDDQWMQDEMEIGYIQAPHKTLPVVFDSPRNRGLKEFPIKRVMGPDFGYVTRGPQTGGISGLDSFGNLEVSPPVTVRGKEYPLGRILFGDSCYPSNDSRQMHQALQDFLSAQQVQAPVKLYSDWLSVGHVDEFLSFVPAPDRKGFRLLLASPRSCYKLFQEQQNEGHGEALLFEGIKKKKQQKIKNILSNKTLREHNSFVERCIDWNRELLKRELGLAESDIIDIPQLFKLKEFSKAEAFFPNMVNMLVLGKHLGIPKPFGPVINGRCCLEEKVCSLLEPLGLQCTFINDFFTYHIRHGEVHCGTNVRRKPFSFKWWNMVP
Test [15] relates to transactivating tegument protein VP16 (Human herpesvirus 1). Description: compounds suppressing VP16-driven luciferase signal – cell-based, luminescence, single concentration, counter-screen for SRC2 inhibitor project (AID 652007; in the data active means inhibition above about 36%). Particulars: cell-based VP16 transactivation luciferase reporter, at 8.9 µM, stronger effect = higher value.
Test [16] has as its target Nuclear receptor coactivator 2 (Homo sapiens) (UniProt Q15596). Description: inhibition of GAL4-SRC2 driven luciferase expression – cell-based, luminescence, HEK293, triplicate, confirmation (AID 652008;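 active means mean inhibition above 46.5%, the solvent-only control mean plus 3 SD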;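 further: 0% = DMSO-treated cells and 100% = Gossypol at 36 µM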). Particulars: HEK293 GAL4-SRC2 luciferase reporter, at 8.9 µM, stronger effect = higher value.
The nature of test [17]: BSA probe fluorescence interference – biochemical, TAMRA-labeled BSA, counter-screen for TCR-CD3 interaction inhibitor project (AID 652035; in the data active means inhibition above about 23%;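 further: 0% = buffer low control and 100% = reference high control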). The conditions noted are these: TAMRA-labeled BSA probe fluorescence counterscreen; at 9.4 µM; stronger effect = higher value.
The subject of test [18] is T-cell receptor (TCR)-CD3 interaction, human. Description: blockers of TCR binding to CD3 – biochemical, fluorescence, TAMRA-labeled TCR probe, confirmation (AID 652036; in the data active means inhibition above about 19%). Particulars: TAMRA-labeled TCR probe fluorescence binding assay; at 9.4 µM; stronger effect = higher value.
For test [19], the system named is DAF-12 nuclear receptor (Heterodera glycines), GAL4-LBD fusion. Description: hgDAF-12 GAL4 fusion reporter activation, retest – cell-based, luminescence, HEK293, GAL4-LBD fusion, confirmation (AID 743050;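 active means mean activation over triplicate wells above the hit cutoff derived from the earlier primary screen, cut at about 11% in these data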;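 further: 0% = DMSO low control and 100% = 2 mM sodium butyrate high control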). The conditions noted are these: HEK293 GAL4-hgDAF12 luciferase reporter, agonist mode; at 6.8 µM; stronger effect = higher value; percent of butyrate response.
Test [20] deals with Oxysterols receptor LXR-beta (Homo sapiens) (UniProt P55055). Description: nonspecific reporter activation via LXR – cell-based, luminescence, HEK293, H. glycines campaign, counter-screen for hgDAF-12 agonist project, confirmation (AID 743051;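 active means mean activation of the triplicate above a set limit carried over from the primary screen, none filed active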). Particulars: HEK293 Gal4-LXR luciferase reporter, 24 h; at 6.8 µM; stronger effect = higher value.

A number with no mark means an inactive call. The list shows a part of the results. Active and inactive are the calls of the source.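 How the source made its calls, unless noted: active means mean inhibition across replicates above the hit cutoff set by the earlier primary screen (cut at about 15% in these data); inactive means the rest.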

Chain of Receptor-interacting serine/threonine-protein kinase 2 (Homo sapiens) (O43353 whole entry, looked up): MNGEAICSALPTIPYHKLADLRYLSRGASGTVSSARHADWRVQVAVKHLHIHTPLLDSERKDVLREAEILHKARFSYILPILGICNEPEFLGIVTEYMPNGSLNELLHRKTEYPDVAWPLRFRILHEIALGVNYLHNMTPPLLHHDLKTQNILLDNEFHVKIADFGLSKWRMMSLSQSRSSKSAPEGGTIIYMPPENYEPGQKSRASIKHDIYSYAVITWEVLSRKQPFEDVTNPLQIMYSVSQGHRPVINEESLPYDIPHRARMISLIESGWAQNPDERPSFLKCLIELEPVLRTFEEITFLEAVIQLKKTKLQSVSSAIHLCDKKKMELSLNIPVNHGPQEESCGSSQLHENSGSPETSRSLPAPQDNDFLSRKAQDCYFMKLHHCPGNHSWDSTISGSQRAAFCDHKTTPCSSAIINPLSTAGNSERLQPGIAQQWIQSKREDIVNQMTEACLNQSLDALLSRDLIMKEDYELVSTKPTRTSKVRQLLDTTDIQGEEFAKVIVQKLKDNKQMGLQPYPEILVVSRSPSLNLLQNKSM

For `Oc1ccc(N=Nc2nccs2)c(O)c1`, the inhibition in test [1] was 5.09%.
As to `COC(=O)c1ccc(C(NC(=O)OCc2ccccc2)/C(C)=C/[C@@H](C)C(=O)NCc2ccc(OC)c(OC)c2)cc1` (stereo not given in full), the inhibition in test [1] is 36% (active).
Turning to `O=C(Nc1nc(-c2ccco2)c(-c2ccco2)s1)c1ccco1`, in test [1], the inhibition is 17.3%.
As for `N#CC1=C(N)Oc2c(sc3ccccc23)C1c1ccco1` (stereo not given), the figures for the inhibition in test [2] and in [3] were 55.6% (active) and 39.4% (active), respectively. Moreover, the activation in test [4] was -0.13%; in [5] it was 1.83%.
`Cc1ccc(S(=O)(=O)NCc2csc(C)n2)c(C)c1`: the inhibition in [1] is 2.33%.
Turning to `Oc1c(Br)cc(/C=N/NC(=S)NCC2CCCO2)cc1Br` (stereo not given), in test [1], the inhibition was 36.3% (active).
For `O=C(/C=C(O)/C=C/c1ccc(O)cc1)/C=C/c1ccc(O)cc1`, the inhibition in test [2] is 50% (active); in [3], 7.11%; in test [6], 31.6% (active); in test [7], 39.7% (active); in [8], 42.9%; in test [9], 6.33%. Also, the figures for the inhibition in test [10] and in test [11] were 64.2% (active) and 65.5% (active), respectively.
In the case of `N#C/C(=C\c1ccc(O)c(O)c1)C(=O)NCc1ccccc1`, the inhibition is 43.1% (active) in test [2], 6.24% in test [3], 84.8% (active) in test [12] and 30.8% (active) in test [13].
For the compound `CCOc1ccc(NS(=O)(=O)c2ccc(C(=O)NCC(c3ccccc3OC)N3CCCC3)cc2)cc1` (stereo not given), in [1], the inhibition was 45.4% (active).
Take `COc1cc(/C=C(\C#N)c2nc3c(s2)CC(C)CC3)ccc1O` (stereo not given): the inhibition is 161% (active) in test [2]; 11.3% in test [3]; 7.82% in test [7]; 17% in test [8]; 0.65% in test [9]; 29.5% (active) in test [10]. Also, the inhibition in test [11] was 39.6% (active).
For `CC(C)C1N=C2c3ccccc3N=C(SCC(=O)c3ccc(O)c(O)c3)N2C1=O` (stereo not given), the inhibition was 54.5% (active) in [1] and 57% (active) in test [12].
As to `Nc1c(C(=O)c2cccs2)sc2nsc(SCCN3CCCCC3)c12`, the inhibition was 54.9% (active) in test [2]; 18.4% in [3]; 31.7% (active) in test [7]; 27.5% in test [8]; 10.9% (active) in test [9]; 19.8% in test [10]. Besides, the inhibition in [11] is 36.9% (active).
For the compound `CC(=O)N(c1ccc2oc(=O)sc2c1)S(=O)(=O)c1ccc(C)cc1`, in test [14], the inhibition was 10.9%.
For `Cc1cc(O)ccc1-c1cnc2ccccc2n1`, the inhibition in test [14] is 29.1% (active).
Same read-out and setting: the same measure for `COc1cc(SC#N)ccc1N=Cc1c(C)[nH]n(-c2ccc(C)cc2)c1=O`: 29.7% (active); for `Cc1ccc(C(=O)CSc2nc3ccccc3c(=O)n2N)o1`: 1.81%; for `COc1ccccc1CNC(=O)C1CCN(c2nc3ccccc3o2)CC1`: 5.44%.
Still for that read-out and setting: for `COC(=O)c1ccc(NC(=O)CSc2nncc3ccc(OC)c(OC)c23)cc1` the value was 0.13%.
With `CCC(C)Cn1c(O)cc2nn(-c3nc4ccccc4s3)c(=O)c-2c1C` (stereo not given), the inhibition was 20.9% in [1]; 59.6% (active) in [12]; 86.8% (active) in test [15]; 94.8% (active) in test [16]; 54.4% (active) in test [13].
Turning to `O=c1[nH]n(-c2ccc([N+](=O)[O-])cc2)c(=O)c2ccccc12`, the inhibition was 25.3% (active) in test [14], 59.3% (active) in test [17], 46% (active) in test [18] and 43.2% (active) in test [13].
In the case of `CCC(=O)Nc1sc(C(=O)Nc2ccccc2)c(C)c1C(=O)OC`, the inhibition in [1] was 4.86%. Moreover, the activation in [19] is 9.78%; in test [20] it was 0.28%.
Regarding `CC(C)n1cnc2c(NCc3ccccc3)cc(OCC3CCN(C)CC3)cc21`, the inhibition in test [14] was -10.7%.
As for `Cc1ccn2cc(-c3nonc3C)cc2c1`, in test [14], the inhibition was 6.98%.
For `CNC(=S)NNC(=O)c1oc2nc(-c3ccccc3)cc(-c3ccco3)c2c1N`, the inhibition in [14] was 2%; in test [12], 11.5%; in test [17], -11.2%; in [18], 30.5% (active); in test [13] it was 17.5%.
Consider `COc1cccc2c(C)c(C(=O)O)[nH]c12`, for which the inhibition is 33% (active) in test [1] and 34.5% (active) in [13].
Consider `Cc1nn(C)cc1N1C(=O)c2cccc3c(N)ccc(c23)C1=O`, for which the inhibition in test [14] was 36.2% (active); in test [10], 24% (active); in test [11], 26.6% (active); in test [17] it was 52.9% (active); in test [18] it was 33.9% (active); in test [13], 40.4% (active).
As for `CC(C)C(NC(=O)c1ccc(Cl)cc1)C(=O)O` (stereo not given), the inhibition in [14] is -6.12%.
As to `CC(C)c1ccc(NC(=S)NNc2ccc(Cl)c(C(=O)O)c2)cc1`, the inhibition in test [1] is 11.9%; in [13] it was 19.4%.
Regarding `O=C(/C=C/c1cccs1)c1cc(Cl)ccc1OC(=O)N1CCOCC1`, the inhibition was 47.8% (active) in test [1], 20.3% in [15] and -4.35% in test [16].
For the compound `CCCCNC(=O)Nc1c(C)cc(SC#N)cc1C`, the inhibition in [14] was 35.6% (active).
As for `Cn1c(Nc2cccc(Cl)c2)nc2ccccc21`, the inhibition in test [14] is 4.71%.
With `O=C(CN1CCCCCC1)Nc1ccc(Br)cc1Br`, in test [14], the inhibition was 3.01%.

The values above are taken from PubChem BioAssay.
